SMILES strings stand for the structures. The whole screen tested about 310,000 compounds, of which about 14,000 (4.5%) showed an effect of 50% or more. Effects have a minus sign here. Only a selection was taken, and strong results are over-represented in it overall.
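Note: peak tail current of the secondary pulse compared with the same well before compound.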

For the experiment, the target named is human ether-à-go-go-related gene (hERG) potassium channel (human, UniProt Q12809). Description: primary screen, population patch clamp on CHO cells stably expressing hERG; higher = less effect of the substance.
Sequence of human ether-à-go-go-related gene (hERG) potassium channel (Q12809 whole entry, looked up): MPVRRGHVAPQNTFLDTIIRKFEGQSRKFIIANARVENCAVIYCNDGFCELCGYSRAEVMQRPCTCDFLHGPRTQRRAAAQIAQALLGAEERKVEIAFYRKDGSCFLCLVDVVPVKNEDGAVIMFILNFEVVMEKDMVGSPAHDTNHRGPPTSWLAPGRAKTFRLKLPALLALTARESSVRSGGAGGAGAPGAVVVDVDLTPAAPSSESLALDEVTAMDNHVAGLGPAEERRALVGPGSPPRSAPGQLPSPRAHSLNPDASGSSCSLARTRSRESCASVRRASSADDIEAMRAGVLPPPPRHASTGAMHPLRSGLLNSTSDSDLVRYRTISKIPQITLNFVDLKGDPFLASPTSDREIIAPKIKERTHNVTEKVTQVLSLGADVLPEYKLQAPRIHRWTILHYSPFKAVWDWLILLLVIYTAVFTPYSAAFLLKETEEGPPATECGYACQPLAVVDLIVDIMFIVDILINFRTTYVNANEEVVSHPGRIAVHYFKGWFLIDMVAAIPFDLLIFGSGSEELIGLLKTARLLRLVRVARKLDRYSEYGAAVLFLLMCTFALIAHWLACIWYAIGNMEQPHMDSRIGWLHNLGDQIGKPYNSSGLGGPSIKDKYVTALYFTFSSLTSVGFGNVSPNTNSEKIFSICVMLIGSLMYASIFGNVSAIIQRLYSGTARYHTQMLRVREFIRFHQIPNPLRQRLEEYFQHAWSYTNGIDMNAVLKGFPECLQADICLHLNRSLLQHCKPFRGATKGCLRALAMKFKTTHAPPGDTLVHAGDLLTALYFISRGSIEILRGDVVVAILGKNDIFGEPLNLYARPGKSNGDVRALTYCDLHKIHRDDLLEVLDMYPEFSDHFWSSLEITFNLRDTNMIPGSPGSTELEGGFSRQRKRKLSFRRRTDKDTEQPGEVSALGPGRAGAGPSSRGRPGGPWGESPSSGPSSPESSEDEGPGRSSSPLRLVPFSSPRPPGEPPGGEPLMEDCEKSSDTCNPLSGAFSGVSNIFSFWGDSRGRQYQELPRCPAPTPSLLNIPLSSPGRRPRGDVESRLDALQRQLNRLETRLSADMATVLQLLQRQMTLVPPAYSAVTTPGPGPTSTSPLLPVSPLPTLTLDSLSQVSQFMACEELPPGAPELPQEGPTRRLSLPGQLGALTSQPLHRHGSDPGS
Consider `COc1ccc(CCNC(=O)[C@@H](NC(=O)c2ccccc2F)C(C)C)cc1OC`, for which the “hERG current change (%, negative = inhibition) at 10uM” value was -9.87%.
In the case of `O=C(Nc1ccc(F)cc1)c1cccc(C(=O)Nc2ccc(F)cc2)c1`, the “hERG current change (%, negative = inhibition) at 10uM” value stood at -28.4%.
For the compound `C[C@]12CCC(=O)C=C1CC[C@@H]1[C@@H]2CC[C@@]2(C)[C@H]1CC[C@]2(O)C(=O)CO`, the “hERG current change (%, negative = inhibition) at 10uM” value was found to be 9.17%.
For `O=C(Nc1ccc(Cl)c(C(F)(F)F)c1)N1CCCC(O)C1` (stereo not drawn), the “hERG current change (%, negative = inhibition) at 10uM” value is reported as 10.9%.
The same measure for `Cc1c(C(C)C)c(=O)n(-c2ccc(S(=O)(=O)N3CCOCC3)cc2)n1C`: 17.4%.
On to `Nc1ccc([N+](=O)[O-])cc1C(=O)NNC(=O)c1ccco1`, for which the “hERG current change (%, negative = inhibition) at 10uM” value was 25.9%.
Regarding `O=C(CCN1CCN(S(=O)(=O)c2ccc(Cl)cc2)CC1)Nc1ccccc1F`, the “hERG current change (%, negative = inhibition) at 10uM” value is -6.18%.
The same measure for `CCC(=O)c1cn(Cc2ccccc2)c2ccccc12`: -7.05%; for `O=C1N(CN2C(=O)C3(OCCO3)c3ccccc32)c2ccccc2C12OCCO2`: 17.1%; for `COc1cccc(/C=N/NC(=O)c2cc(-c3cccn3C)n[nH]2)c1`: -61.1%.
With `Br.CCCCn1c(=N)n(CCOc2ccc(C)cc2)c2ccccc21`, the “hERG current change (%, negative = inhibition) at 10uM” value is listed as -73.1%.
Consider `O=C(NCC(=O)N1CCN(c2ccc(C(F)(F)F)cn2)CC1)c1ccc(Br)o1`, for which the “hERG current change (%, negative = inhibition) at 10uM” value is -71.8%.
The same measure for `CCCc1ccc(C(=O)N2CCN(c3ccccc3OCC)CC2)cc1`: -56.3%; for `CCCCCC/C=C/c1ccc([C@H]2[C@H]3C=CC[C@@H](C)[C@@H]3C(=O)N2Cc2ccccc2)c(F)c1`: 4.76%; for `COc1ccc(Cn2ccnc2)cc1[N+](=O)[O-]`: -0.186%.
Consider `Cc1ccc(CNC(=O)CCC2CCCN(Cc3cccc4c3OCO4)C2)o1` (stereo not drawn), for which the “hERG current change (%, negative = inhibition) at 10uM” value is on record as -63.2%.
The same measure for `O=C(NC1CCN(Cc2ccccc2)CC1)c1cccc(S(=O)(=O)Nc2cc(C(F)(F)F)ccc2Cl)c1`: -48.8%; for `CCCn1c(=O)c(C(=O)NNS(=O)(=O)c2ccc(NC(=O)OC)cc2)c(O)c2ccccc21`: 9.85%; for `COCCNC(=O)c1ccc(N2CC3CC(C2)c2cccc(=O)n2C3)c([N+](=O)[O-])c1` (stereo not drawn): 21.4%.
For `CCOC(=O)N1CCN(CC(=O)Nc2cc(C)nn2-c2nc3ccccc3s2)CC1`, the “hERG current change (%, negative = inhibition) at 10uM” value is given as -23.3%.
With `CCOc1ccccc1NC(=O)c1cc(C(=O)c2cc(OC)ccc2O)coc1=N`, the “hERG current change (%, negative = inhibition) at 10uM” value is recorded as -20.3%.
`Cc1ccc(C(=O)N/C(=C\c2cccc([N+](=O)[O-])c2)C(=O)Nc2cccc(C(=O)O)c2)cc1`: the “hERG current change (%, negative = inhibition) at 10uM” value is recorded as 15.2%.
In the case of `Cc1ccc(OCC(=O)N2CCN(C(=O)CCC3CCCC3)CC2)cc1`, the “hERG current change (%, negative = inhibition) at 10uM” value was -54.3%.
The same measure for `c1ccc(-c2nnc(SCc3nc4ccccc4[nH]3)n2Cc2ccco2)cc1`: -22.4%; for `CCOC(=O)c1c[nH]c2ccc3ccccc3c2c1=O`: 13%; for `COc1ccccc1OCc1nc(Cc2ccc(Cl)cc2)no1`: -31.4%.
On to `COc1ccc(NC(=O)CN(C)CC(=O)NC2CCC(C)CC2)cc1` (stereo not drawn), for which the “hERG current change (%, negative = inhibition) at 10uM” value amounted to 0.408%.
`CCCNC(=O)C(=O)N/N=C/c1ccc(OCc2ccccc2)cc1`: the “hERG current change (%, negative = inhibition) at 10uM” value was 26.9%.
Regarding `CCN(CC1COc2ccccc2O1)C(=O)CN1C(=O)NC(C)(c2ccc(C)cc2)C1=O` (stereo not drawn), the “hERG current change (%, negative = inhibition) at 10uM” value is recorded as -28.8%.
The same measure for `O=C(CCN1C(=O)COc2ccccc21)NCCN1CCN(c2cccc(Cl)c2)CC1`: -56.5%; for `COc1ccc(N2CCN(C(=S)NC(=O)c3cccs3)CC2)c([N+](=O)[O-])c1`: -47.8%; for `CCOC(=O)C1(CCOc2ccccc2)CCN(Cc2ccc(C)o2)CC1`: -75%.
Take `CCCNC(=O)c1[nH]c(C)c(C(C)=O)c1C`: the “hERG current change (%, negative = inhibition) at 10uM” value was 19.3%.
With `c1ccc(N2CCN(c3nc(-c4cccs4)nc4ccccc34)CC2)cc1`, the “hERG current change (%, negative = inhibition) at 10uM” value is -8.84%.
Take `CCOCCCNC(=O)c1cc(Sc2nnc(C)s2)nc2ccccc12`: the “hERG current change (%, negative = inhibition) at 10uM” value was -2.23%.
Regarding `CCN(CC)C(=O)CSc1nc(N)c(C#N)c(-c2cccs2)c1C#N`, the “hERG current change (%, negative = inhibition) at 10uM” value is on record as 15.5%.
The same measure for `Cc1cc(C)cc(NC(=S)N2CCN(S(C)(=O)=O)CC2)c1`: 4.55%; for `O=C(C1CCC(CNS(=O)(=O)c2ccccc2)CC1)N1CCCCC1` (stereo not drawn): -1.89%.
In the case of `Cc1ccc(NS(=O)(=O)c2ccc(C(=O)N3CCC3)cc2)cc1` it was 15.7%; in that of `CCOc1ccccc1N=Cc1c(O)c2ccccc2oc1=O`, 15.4%; in that of `CN(C)C(CNC(=O)c1cc(S(=O)(=O)N(C)c2ccccc2)ccc1Cl)c1ccccc1` (stereo not drawn), -39.6%.
`COC(=O)CCC(=O)Nc1ccccc1C(=O)Nc1ccccc1`: the “hERG current change (%, negative = inhibition) at 10uM” value is 9.16%.
For the compound `O=C(CCc1nnc2n(Cc3ccc(F)cc3)c(=O)c3ccccc3n12)NCCN1CCOCC1`, the “hERG current change (%, negative = inhibition) at 10uM” value is listed as -20.3%.
In the case of `Cc1ccc(S(=O)(=O)N(C)/N=C/c2ccc(C(=O)O)cc2)cc1` it was -7.51%; in that of `CC(C)(c1ccccc1)c1ccc(OCCCN2CCNCC2)cc1.O=C(O)C(=O)O`, 3.19%.
The same measure for `CCCCCCCCNC(=O)CCNC(=O)c1ccc(C(C)(C)C)cc1`: 8%.
In the case of `COc1ccc(S(=O)(=O)Cc2ccc(C(=O)N3CCOCC3)o2)cc1`, the “hERG current change (%, negative = inhibition) at 10uM” value was 1.23%.
As to `COc1ccc(-c2nnc(NC(=O)c3ccc(S(=O)(=O)N(C)CC4CCCO4)cc3)o2)c(OC)c1` (stereo not drawn), the “hERG current change (%, negative = inhibition) at 10uM” value is reported as 10.3%.
As to `O=C(CN1CCOCC1)Nc1ccc([N+](=O)[O-])cc1Br`, the “hERG current change (%, negative = inhibition) at 10uM” value is recorded as -43.7%.
Consider `CC(C)OC(=O)CCCNc1ccc([N+](=O)[O-])cc1[N+](=O)[O-]`, for which the “hERG current change (%, negative = inhibition) at 10uM” value was -41.4%.
In the case of `Cc1ccc(OCCCN2CCOCC2)cc1`, the “hERG current change (%, negative = inhibition) at 10uM” value came out at 13.3%.
As to `COc1ccccc1/C=N/Nc1nccnc1Cl`, the “hERG current change (%, negative = inhibition) at 10uM” value was -11.5%.
As for `O=C(NC1CCCCC1)N(Cc1nc2ccccc2c(=O)[nH]1)C1CCCCC1`, the “hERG current change (%, negative = inhibition) at 10uM” value was 2.79%.
On to `CCCCc1ccc(NC(=O)N2CCN(c3cc(C)nc4ccccc34)CC2)c(C)c1`, for which the “hERG current change (%, negative = inhibition) at 10uM” value is on record as -61.6%.
In the case of `S=C1NCCNC(=S)NCCOCCOCCOCCN1`, the “hERG current change (%, negative = inhibition) at 10uM” value is 15.2%.
Turning to `COc1ccc(C)cc1NC(=O)C1CCCN(S(=O)(=O)c2ccc(-n3cnnn3)cc2)C1` (stereo not drawn), the “hERG current change (%, negative = inhibition) at 10uM” value is reported as -69.8%.
In the case of `CN(Cc1nc2ccccc2c(=O)[nH]1)C(=O)c1ccccc1OCc1ccc(Cl)cc1`, the “hERG current change (%, negative = inhibition) at 10uM” value is on record as -58.2%.
In the case of `Cc1cccc(NC(=O)c2oc3c(c2C)C(=O)CC(C)(C)C3)n1` it was -14.9%.
Turning to `CC(=O)c1ccc(N2CCN(C(=O)c3ccco3)CC2)c(F)c1`, the “hERG current change (%, negative = inhibition) at 10uM” value is given as -25.2%.
In the case of `O=C(CCCCCN1C(=O)[C@@H]2Cc3ccccc3CN2C1=O)N[C@@H](Cc1ccc(O)cc1)C(=O)O`, the “hERG current change (%, negative = inhibition) at 10uM” value was 1.02%.
In the case of `COC(=O)CN1C(c2ccc(Cl)cc2)=Nc2ccc(Cl)cc2C1c1ccccc1` (stereo not drawn) it was -17.7%; in that of `CCOc1cc(S(=O)(=O)NCCCN2CCOCC2)ccc1F`, 3.16%; in that of `CCN(CC)S(=O)(=O)c1ccc(C)c(NC(=O)CNCCN(C(C)C)C(C)C)c1.O=C(O)C(=O)O`, -75.5%.
Turning to `CCOC(=O)c1c(NC(=O)Cc2ccccc2)sc2c1CCN(CC)C2.Cl`, the “hERG current change (%, negative = inhibition) at 10uM” value is on record as -65.3%.
The same measure for `CCOc1ccc(S(=O)(=O)N2CCC(C(=O)NCc3ccco3)CC2)cc1`: -53%; for `COc1ccc(OC)c(CNC(=O)CCn2c(=O)c3cccn3c3ccc(F)cc32)c1`: -62.2%.

For the origin of these results see PMC4336329 (PLoS ONE, 2015).
